CYP2C9 inhib: inhibitors of human CYP2C9 | CYP2C9 Supersomes, luciferin-H conversion, luminescence | inhibition, % at 5 µM | actives 20% (n = 96,000);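 active means blocking of liver enzyme CYP2C9 beyond about 50% at 5 µM, limit read from the data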
Target sequence (P11712 whole entry, looked up): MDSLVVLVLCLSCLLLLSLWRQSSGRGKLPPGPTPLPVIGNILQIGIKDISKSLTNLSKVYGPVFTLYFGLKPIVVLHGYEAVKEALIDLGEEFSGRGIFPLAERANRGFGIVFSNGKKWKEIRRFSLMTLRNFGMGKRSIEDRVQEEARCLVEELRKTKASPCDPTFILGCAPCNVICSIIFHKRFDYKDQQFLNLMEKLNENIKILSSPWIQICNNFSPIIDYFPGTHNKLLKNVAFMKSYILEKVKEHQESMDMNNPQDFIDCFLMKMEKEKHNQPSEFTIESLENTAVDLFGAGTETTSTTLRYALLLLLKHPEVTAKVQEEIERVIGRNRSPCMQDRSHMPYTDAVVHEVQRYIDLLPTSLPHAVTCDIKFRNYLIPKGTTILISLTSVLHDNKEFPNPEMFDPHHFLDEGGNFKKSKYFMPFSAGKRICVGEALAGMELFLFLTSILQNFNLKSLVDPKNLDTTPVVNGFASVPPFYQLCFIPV
CYP2C9 act: activators of human CYP2C9; AID 1024; recombinant CYP2C9, luciferin-H conversion, luminescence; hits give high values; factor 1 = untreated enzyme, 0 = blocked; actives 1.4% (n = 96,000); activation factor at 5 µM; P11712;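 active means activation factor of 2 or more for CYP2C9 at a 5 µM dose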;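 further: 0 = sulfaphenazole-blocked wells and 1 = vehicle-only wells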
CYP2C19 inh: inhibitors of human CYP2C19; P33261; AID 778; inhibition, % at 5 µM; actives 21% (n = 96,000); CYP2C19 Supersomes, luciferin-H EGE luminescence, 30 min;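 active means CYP2C19 inhibition above a set limit at 5 µM in the primary screen, cut at about 50% in these data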;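 further: plate controls were negative control wells for no effect and 2.5 mM tranylcypromine positive control for full effect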
CYP2C19 activ: increases human CYP2C19 enzyme activity; recombinant CYP2C19, luciferin-H EGE luminescence; hits give high values; 0 = fully inhibited enzyme, 1 = untreated enzyme; 96,000 tested, under 10 active; activation factor at 5 µM; AID 1025;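 active means activation factor of at least 2 at 5 µM in the primary screen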;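 further: 0 = wells with 2.5 mM tranylcypromine and 1 = vehicle-only wells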
PLK1 kinase inh: PLK1 (human) kinase inhibition | recombinant PLK1 kinase, TR-FRET peptide phosphorylation | inhibition, % at 10 µM | actives 0.53% (n = 97,000) | P53350 | AID 619;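 active means inhibition of 50% or more in the single-concentration screen; inactive means inhibition below 50%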;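 further: 0% = DMSO max control and 100% = H-89 dihydrochloride min control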
Plk1 PBD FP: Plk1 (human) PBD binding inhibition. Plk1 PBD phosphopeptide binding, fluorescence polarization. actives 0.13% (n = 97,000). P53350. inhibition, %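 (tested at about 20 µM)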. AID 693; in the data active means inhibition above about 34%, passing the limit was not always enough
* = called active by the depositor; . = not tested or not shown. Shown are actives, neighbours in structure and some others; about 28% of the full set was active somewhere.

SMILES	CYP2C9 inhib	CYP2C9 act	CYP2C19 inh	CYP2C19 activ	PLK1 kinase inh	Plk1 PBD FP
COCc1cc(C)nc2sc(C(=O)N3CCCCC3)c(N)c12	20.1	0.8	12.2	0.9	-3.7	3.6
O=C(CN1C2CCCC1CC(NC(=O)c1ccccc1)C2)Nc1nccs1 (stereo not given)	.	.	.	.	-11.5	6.9
CN1CCC(N2CCCC(C(=O)O)C2)CC1 (stereo not given)	6.8	0.9	6.6	0.9	-5.8	-0.3
CC(Sc1nc2ccccc2o1)C(=O)O (stereo not given)	14.8	0.9	12.3	0.9	.	.
Cc1ccc2nc(C3CCN(CC(=O)Nc4ccc5c(c4)OCCO5)CC3)[nH]c2c1	77.8*	0.2	80.2*	0.2	-2.1	0.5
CCC(C)S(=O)(=O)c1snnc1C (stereo not given)	-12.3	1.1	3.5	1	-10.7	-9.8
Cc1ccc(S(=O)(=O)N[C@@H](CC(C)C)C(=O)NCc2ccco2)cc1	16.8	0.8	8.0	0.9	-8.8	-20.6
Cc1ccc(NC(=O)Cn2cccc2)cc1C	22.4	0.8	47.0	0.5	5.7	-7.5
CCc1cc2c(cc3c(=O)n(CC(=O)NCCCN(CC)CC)nc(CC)n32)s1	-4.9	1	9.1	0.9	-10.7	-12.4
COc1ccc(C2(CNC(=O)/C=C\c3ccco3)CCCC2)cc1OC	35.5	0.6	28.5	0.7	-4.3	21.1
CC(C)OC(=O)[C@H]1[C@H](c2ccc(Cl)cc2)[C@@](C#N)(C(N)=O)[C@@H]2C=CC(C(N)=O)=CN21	-3.1	1	25.0	0.8	47.4	-21.6
CCN(CC)S(=O)(=O)c1ccc(S(=O)(=O)Nc2ccc(C(=O)N3CCCC3)cc2)cc1	99.1*	0	51.4*	0.5	-10.7	-8.7
CCOc1ccc(N(CC(=O)NCc2ccccc2)S(C)(=O)=O)cc1	40.3	0.6	50.3*	0.5	.	.
O=C(O)C1CC=CCC1C(=O)N1CCCC1 (stereo not given)	8.9	0.9	-9.9	1.1	0.9	-10.0
Cc1ccc(CS(=O)(=O)CCC(=O)NCCCOC(C)C)cc1	10.4	0.9	-5.4	1.1	-10.9	0.3
NC(=O)C1(N2CCCCC2)CCN(c2ccc3nnc(-c4ccccc4)n3n2)CC1	67.8*	0.3	77.7*	0.2	-4.5	0.7
Cc1cc(OCC(=O)Nc2ccncc2)c(C)cc1Br	99.7*	0	100.0*	0	-3.2	-12.6
N#Cc1c(NC(=O)c2ccc(-c3ccccc3[N+](=O)[O-])o2)sc2c1CCCC2	99.3*	0	49.5	0.5	-11.3	15.3
CCOc1c(Cl)cc(CNCC(C)C)cc1Cl	.	.	.	.	-14.5	16.0
O=C(c1cc2sccc2n1Cc1ccc(F)cc1)N1CCN(c2nc3ccccc3s2)CC1	.	.	.	.	-15.8	3.4
COc1ccc2c(c1)c1ncn(Cc3ccco3)c(=O)c1n2C	71.8*	0.3	75.0*	0.3	-3.7	17.2
CCOc1ccc2c(c1)s/c(=N\S(=O)(=O)c1ccc(OC)cc1)n2C(F)F	44.9	0.6	61.2*	0.4	-10.3	-8.6
C(=N\n1cnnc1)/c1ccc2ncccc2c1	20.7	0.8	56.7*	0.4	0.7	4.8
COc1ccc(OC)c(N(CC(=O)N2CCC(C)CC2)S(=O)(=O)c2ccccc2)c1	52.1*	0.5	34.0	0.7	-7.1	3.7
O=C(COC(=O)c1ccccn1)NCCCc1ccccc1	15.8	0.8	38.4	0.6	-6.6	-21.1
SMILES	CYP2C9 inhib	CYP2C9 act	CYP2C19 inh	CYP2C19 activ	PLK1 kinase inh	Plk1 PBD FP
CCOc1ccc(-n2c(N)c(C(=O)NCc3cccnc3)sc2=S)cc1	20.9	0.8	9.9	0.9	-13.7	32.0
COc1ccc(NC(=O)CN2CCN(CC(=O)Nc3ccccc3Cl)CC2)cc1	49.2	0.5	85.0*	0.2	-5.0	-12.2
O=C(O)C1CCCCC1C(=O)Nc1cccc2ccccc12 (stereo not given)	.	.	.	.	-13.3	-11.5
CCOc1ccc(N(C(C)C(=O)NCc2ccco2)S(C)(=O)=O)cc1 (stereo not given)	53.9*	0.5	78.3*	0.2	-0.5	3.0
CCCC(=O)N(Cc1cc2cc(C)ccc2[nH]c1=O)c1ccccc1OC	21.4	0.8	4.6	1	-10.3	-5.0
Cc1cc(N2CCC(C(N)=O)CC2)nc(-c2ccccc2)n1	53.2*	0.5	-6.0	1.1	-17.0	-14.6
COc1cc(C(=O)Nc2cc(Cl)ccc2C)c(-n2cnnn2)cc1OC	-18.6	1.2	-12.2	1.1	-8.7	5.3
O=C(Nn1cnnc1)c1ccc(F)c(S(=O)(=O)N2CCCCC2)c1	72.5*	0.3	99.4*	0	-3.4	7.9
O=C(CN(C(=O)Cn1nnc(-c2cccs2)n1)c1ccc2c(c1)OCCO2)NCc1ccccc1	95.7*	0	59.5*	0.4	10.4	-15.0
CCN(c1cccc(C)c1)S(=O)(=O)c1ccc2[nH]c(=O)c(=O)[nH]c2c1	68.7*	0.3	32.4	0.7	-8.1	4.6
COc1cc(C(=O)O/N=C(\N)c2ccncc2)cc(OC)c1OC	88.6*	0.1	72.4*	0.3	-7.9	-22.8
COc1ccc(OCC(=O)NC(=S)Nc2ccc(N3CCOCC3)c(Cl)c2)cc1	32.1	0.7	-2.5	1	-2.0	2.0
Cc1cc2ccccc2c(=O)n1CC(=O)N(C)c1ccc(F)cc1	33.5	0.7	60.3*	0.4	-12.4	-11.9
O=C1[C@@H]2C(c3ccccc3Cl)=NO[C@@H]2C(=O)N1Cc1ccccc1	72.9*	0.3	98.9*	0	-8.2	-7.1
CCc1nnc(SCC(=O)Nc2ccc(C(C)=O)cc2)nc1CC	40.0	0.6	74.1*	0.3	.	.
O=C(Nn1c(C2CCC2)nc2ccccc2c1=O)C1CCC1	48.6	0.5	45.0	0.6	.	.
CCCCCC(=O)Nc1cccc(-c2nc3ncccc3o2)c1	44.6	0.6	29.4	0.7	-1.2	-20.1
Cn1c(=O)oc2cc(S(=O)(=O)N3CCC(C(=O)N4CC=C(c5ccccc5)CC4)CC3)ccc21	-5.1	1.1	72.9*	0.3	-7.4	-24.2
CN(C)c1ccc(C2C3C(=O)NC(=O)C3ON2c2ccc(Cl)cc2)cc1 (stereo not given)	37.1	0.6	50.7*	0.5	5.3	-15.0
CC(C)[C@H](NC(=O)NCc1ccc(Cl)cc1)C(=O)O	-7.2	1.1	-8.0	1.1	-14.6	0.1
Cc1nc2ccc3nc(NC(=O)C4COc5ccccc5O4)sc3c2s1 (stereo not given)	67.7*	0.3	-4.8	1	.	.
CCNc1oc(COc2cccc(C)c2)nc1C#N	50.9*	0.5	97.8*	0	-8.2	15.9
